Laboratory results from PubChem BioAssay AID651956 (Broad Institute, 2012).
Results with a measured potency or affinity are listed apart. Records with an inconclusive call do not appear. The source made the active and inactive calls.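 How the source made its calls: active means in every test run, a fitted half-maximal concentration for signal decrease at or below twice the highest tested concentration; inconclusive means runs disagree, flat 30 to 70% decrease, or poor fit; inactive means the rest.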

Assay: activation of miR-122 Renilla sensor silencing – cell-based, Huh7 psiCHECK-miR122, Renilla luciferase, cherry-picked, dose response (AID 651956)
Details: Huh7 psiCHECK-miR122 Renilla luciferase reporter, 48 h; series mostly up to 35 µM

SMILES	outcome
CNC(=O)C[C@H]1CC[C@@H]2[C@H](COc3ccc(NC(=O)NC(C)C)cc3C(=O)N2C)O1	inactive
COCC(=O)N(C[C@@H]1N[C@H](CO)[C@H]1c1ccc(C2=CCCC2)cc1)C(C)C	inactive
N=c1c2c(-c3ccccc3)c(-c3ccccc3)n(Cc3ccccc3)c2ncn1CCCO	inactive
CCNC(=O)Nc1ccc2c(c1)C(=O)N(C)[C@H]1CC[C@H](CC(=O)Nc3ccccc3F)O[C@@H]1CO2	inactive
CN1C(=O)c2cc(NC(=O)c3cccs3)ccc2OC[C@@H]2O[C@@H](CC(=O)NCCN3CCCCC3)CC[C@H]21	inactive
Fc1ccccc1-c1nc(-c2ccncc2)no1	inactive
N#CC1=C(N)Oc2c(ccc3cccnc23)C1c1ccccc1 (stereo not drawn)	inactive
CCOC(=O)c1nc(C)n(-c2ccc(Cl)cc2Cl)n1	inactive
CC(C)C(=O)Nc1ccc2c(c1)C(=O)N(C)[C@@H]1CC[C@H](CC(=O)N[C@H](C)c3ccccc3)O[C@@H]1CO2	inactive
COCC(=O)N(C[C@H]1N[C@@H](CO)[C@@H]1c1ccc(C2=CCCC2)cc1)C(C)C	inactive
CO[C@H]1CN(C)C(=O)c2cc(NC(C)=O)ccc2OC[C@@H](C)N(C(=O)CC2CC2)C[C@H]1C	inactive
O=C(NCC(c1cccnc1)N1CCOCC1)NC1CCCCC1 (stereo not drawn)	inactive
CN1C(=O)c2cc(NC(=O)c3cccc(F)c3)ccc2OC[C@@H]2O[C@@H](CC(=O)Nc3ccccc3)CC[C@@H]21	inactive
COc1nnc(-c2ccc(N3CCOCC3)c(NC(=O)c3ccccc3)c2)c2ccccc12	inactive
C/C=C/c1ccc([C@H]2[C@H](CO)N(C(C)=O)[C@H]2CN(C)C(=O)c2ccccn2)cc1	inactive
C/C=C/c1ccc([C@H]2[C@H](CO)N[C@H]2CN(C)S(=O)(=O)c2ccccc2)cc1	inactive
CCCNC(=O)C[C@H]1CC[C@@H]2[C@H](COc3ccc(NC(=O)c4cccs4)cc3C(=O)N2C)O1	inactive
C[C@@H]1CN([C@H](C)CO)C(=O)c2cccc(NC(=O)c3ccc(-c4nccs4)cc3)c2O[C@H]1CN(C)S(=O)(=O)c1ccc(F)cc1	inactive
OC[C@H]1[C@@H](c2ccccc2)[C@H](CNCC2CCC2)N1CC1CC1	inactive

SMILES	outcome
C/C=C/c1ccc([C@H]2[C@@H](CO)N(C(=O)C3CC3)[C@H]2CNC(=O)NC(C)C)cc1	inactive
CCCC(=O)Nc1ccc2c(c1)C(=O)N(C)[C@@H]1CC[C@H](CC(=O)NCc3cccc(F)c3)O[C@H]1CO2	inactive
CN1C(=O)c2cc(NC(=O)c3cccc(F)c3)ccc2OC[C@@H]2O[C@H](CC(=O)NC3CCC3)CC[C@@H]21	inactive
O=C(Nc1ccccc1N1CCN(C(=O)c2ccc(Cl)cc2)CC1)c1cccnc1	inactive
CC(=O)Nc1ccc2c(c1)C(=O)N(C)[C@H]1CC[C@H](CC(=O)NC3CCCCC3)O[C@@H]1CO2	inactive
CC(=O)Oc1ccc2c(c1)C(=O)c1ccccc1CO2	inactive
C[C@@H]1CN([C@@H](C)CO)S(=O)(=O)c2ccc(C#Cc3ccccc3F)cc2O[C@H]1CN(C)C(=O)c1ccc2c(c1)OCO2	inactive
CN1C(=O)c2cc(NS(=O)(=O)c3cccc(F)c3)ccc2OC[C@H]2O[C@@H](CC(=O)NCCN3CCCCC3)CC[C@H]21	inactive
COCC(=O)N(C)C[C@@H]1[C@H](c2ccc(-c3ccccc3)cc2)[C@@H](CO)N1C(C)=O	inactive
CN(C)CCNC(=O)C1CC(=O)N(c2ccc(F)c(Cl)c2)C1 (stereo not drawn)	inactive
CN1C(=O)c2cc(NC(=O)c3cccc(F)c3)ccc2OC[C@@H]2O[C@@H](CC(=O)O)CC[C@H]21	inactive
CN(C)CCCNC(=O)C[C@H]1CC[C@H]2[C@H](COc3ccc(NC(=O)c4cccc(F)c4)cc3C(=O)N2C)O1	inactive
CN1C(=O)c2cc(NC(=O)c3cccs3)ccc2OC[C@@H]2O[C@@H](CC(=O)NCCN3CCCCC3)CC[C@@H]21	inactive
Cc1onc(-c2ccccc2)c1C(=O)NCc1ccccn1	inactive
Cc1cc(C)cc(NC(=O)c2ccc(CSc3nnc(C)s3)cc2)c1	inactive
CCCNC(=O)C[C@H]1CC[C@H]2[C@@H](COc3ccc(NC(=O)c4cc(F)cc(F)c4)cc3C(=O)N2C)O1	inactive
C/C=C/c1ccc([C@@H]2[C@@H](CO)N(S(C)(=O)=O)[C@H]2CN(C)C(=O)CC)cc1	inactive
COC(=O)C[C@@H]1CC[C@H]2[C@@H](COc3ccc(NC(=O)Nc4ccccc4C)cc3C(=O)N2C)O1	inactive
O=C(Nc1ccc(Cl)c(C(F)(F)F)c1)c1ccco1	inactive
